Source: PubChem
AmpC detergent: qHTS Inhibitors of AmpC Beta-Lactamase (assay with detergent); P00811; AmpC hydrolysis of nitrocefin, absorbance 480 nm, 0.01% Triton; Potency, µM (titrated, usually from 114 µM), usual class: inhibitors; 370,000 compounds, 0.041% hits; AID 485294, 2010; further: nearly all actives have a fitted effect of over 25% in size
Target sequence (P00811 whole entry, looked up): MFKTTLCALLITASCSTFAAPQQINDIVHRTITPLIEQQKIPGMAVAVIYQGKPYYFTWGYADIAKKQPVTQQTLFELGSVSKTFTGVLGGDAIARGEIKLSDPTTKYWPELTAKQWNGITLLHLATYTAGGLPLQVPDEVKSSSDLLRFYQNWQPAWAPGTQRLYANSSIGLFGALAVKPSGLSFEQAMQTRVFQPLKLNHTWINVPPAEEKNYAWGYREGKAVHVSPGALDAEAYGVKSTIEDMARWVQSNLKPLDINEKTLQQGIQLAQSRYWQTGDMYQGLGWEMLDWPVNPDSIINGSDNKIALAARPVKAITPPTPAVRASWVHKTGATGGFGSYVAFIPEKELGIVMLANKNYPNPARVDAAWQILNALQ
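AmpC (5.3 nM in the dispensed reagent) in 20 mM phosphate pH 7.0 with 0.01% (detergent screen) or 0.0001% Triton X-100 was preincubated with compounds for 15 min at room temperature. Nitrocefin was then added from an 800 uM solution, and hydrolysis was followed at 480 nm.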
HCV inh: qHTS Assay for Inhibitors of Hepatitis C Virus (HCV); Huh7.5.1 HCVcc-Cre infection, luciferase reporter, 44 h; Potency, µM (titrated, usually from 41.8 µM), actives largely listed as inhibitors; 340,000 compounds, 3.4% hits
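Whole-lifecycle infectious HCVcc-Cre system; cells 1,000/well, compound then virus (~0.5 moi) added 4 h after plating, 44 h culture. Luciferase read 15 sec following 15 min substrate incubation, room temp.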
AmpC no deterg: qHTS Inhibitors of AmpC Beta-Lactamase (assay without detergent); P00811; AmpC nitrocefin hydrolysis, absorbance 480 nm, 0.0001% Triton; Potency, µM (top dose mostly 57.1 µM), actives largely listed as inhibitors; 330,000 compounds, 0.52% hits; AID 485341, 2010; further: nearly all actives have a fitted effect of over 20% in size
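AmpC (5.3 nM in the dispensed reagent) in 20 mM phosphate pH 7.0 with 0.01% (detergent screen) or 0.0001% Triton X-100 was preincubated with compounds for 15 min at room temperature. Nitrocefin was then added from an 800 uM solution, and hydrolysis was followed at 480 nm.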
Pf growth 48h: Primary qHTS for delayed death inhibitors of the malarial parasite plastid, 48 hour incubation; P. falciparum luciferase growth in erythrocytes, 48 h; Potency, µM (highest dose often 28.7 µM), hits mostly inhibitors; 310,000 compounds, 5.9% hits; AID 504832, 2011
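Read-out is firefly luciferase luminescence from an integrated reporter in P. falciparum, so falling signal marks reduced parasite growth. Infected erythrocytes were at 2% hematocrit and 0.1% parasitemia (final) in Albumax-supplemented RPMI 1640.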
Pf growth 96h: Primary qHTS for delayed death inhibitors of the malarial parasite plastid, 96 hour incubation; P. falciparum luciferase reporter growth, 96 h; Potency, µM (top dose mostly 28.7 µM), most hits filed as inhibitors; 320,000 compounds, 6.9% hits
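Two-generation exposure (96 h) targets delayed-death phenotype. Reporter parasites carrying integrated firefly luciferase, in red cells at 2% hematocrit and 0.05% parasitemia final, kept at 37 C, 5% CO2; luminescence loss indicates inhibition.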
AMA1-RON2 inh: qHTS for Inhibitors of AMA1-RON; Towards Development of Antimalarial Drug Lead: Primary Screen; 360,000 compounds, 0.2% hits; Plasmodium falciparum AMA1 (3D7) - RON2 peptide interaction; Potency, µM (top dose mostly 58.2 µM), hits mostly inhibitors; AlphaScreen AMA1-biotinylated RON2 peptide binding; AID 720542, 2013; further: nearly all actives have a fitted effect of over 45% in size
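AMA1 (3D7) with his tag at 25 nM final met compounds first, then biotinylated RON2 peptide at 25 nM; detection used donor plus acceptor beads, 10 µg/mL apiece, read by AlphaScreen after 30 min at room temperature.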
A number is an active result; n = inactive; u = inconclusive; x = not tested or not shown; [ ] = another dose, or the depositor's remark. This is a sample that favours compounds with a hit; in the whole collection about 11% have one here. The call rests on the fitted dose curve; in most records, active means well fitted curve in the direction sought with a large enough effect; inconclusive means small, poorly fitted or top-dose-only effect, or another doubt; inactive means no such curve, though single readings can be large; an effect the other way counts as inactive or inconclusive.

SMILES	AmpC detergent	HCV inh	AmpC no deterg	Pf growth 48h	Pf growth 96h	AMA1-RON2 inh
Cc1ccc(NC(=O)C(=O)c2cn(CC(=O)N3CCCCC3)c3ccccc23)cc1	n	u	n	n	u	n
CCCCOC(=O)c1ccc(NC(=O)c2ccc3c(c2)CCN3S(C)(=O)=O)cc1	n	x	x	x	x	x
CCCCNC(=O)CCCn1c(=O)c2ccccc2n(Cc2ccc(Cl)cc2)c1=O	n	x	x	x	x	x
Cc1scc(C(=O)N/N=C/c2ccc(OCC(C)C)cc2)c1C	u	u	n	x	12µM	n
CCOc1ccc(-c2nnc(SCC(=O)Nc3cccc(OC)c3)nc2-c2ccc(OCC)cc2)cc1	n	x	x	x	x	x
O=c1c2ccccc2nc(N/N=C/c2c(O)ccc3ccccc23)n1O	n	0.89µM	n	0.52µM	0.47µM	u
CC(=O)c1ccc(NC(=O)COC(=O)c2ccccc2N=Nc2ccc(N(C)C)cc2)cc1	n	n	n	u	u	11µM
CC1CCc2noc(NC(=O)c3ccccc3[N+](=O)[O-])c2C1 (centres undefined)	n	x	x	x	x	x
CCN(CC)CC(O)COc1ccccc1C(=O)CCc1ccccc1 (centres undefined)	n	n	n	1.5µM	x	n
Cc1ccc(Cn2cc(CCC(=O)NCC(C)c3ccccc3)c3ccccc32)cc1 (centres undefined)	n	x	x	x	x	x
Cc1sc(NC(=O)c2ccco2)c(C(c2cccnc2)N2CCN(c3ccc(F)cc3)CC2)c1C (centres undefined)	n	11µM	n	2.1µM	u	u
COC(=O)c1ccccc1NC(=O)CSc1nc2nc(C)cc(C)n2n1	n	x	x	x	x	x
COc1ccccc1NS(=O)(=O)c1cc2c(cc1Cl)NC(=O)CO2	n	x	x	x	x	x
C[C@H]1C=CC(=O)O[C@H]1c1ccccc1	x	n	x	x	x	n
Cc1cccc2cc(C#N)c(NCCNC(=S)NCCCN3CCOCC3)nc12	n	11.2µM	n	10.4µM	n	n
Cc1cccc(CNC(=O)CN2C(=O)C3CCCCN3c3ccc(C(=O)N4CCCC4)cc32)c1 (centres undefined)	n	x	x	x	x	x
Cc1cc(OCC(=O)NNC(=O)c2cnccn2)cc(C)c1Cl	n	n	n	u	12µM	n
CC(=O)Nc1ccc(-c2csc(NC(=O)Cc3ccccc3F)n2)cc1	u	u	n	n	n	n
NNC(=O)c1ccc(N2CCCCCC2)c([N+](=O)[O-])c1	n	u	n	u	n	n
CCCc1ccc(S(=O)(=O)N2CCC(c3nnc(-c4cccc(C)c4)o3)CC2)cc1	n	x	x	x	x	x
CCC(CC)C(=O)OCc1cc(=O)n2nc(C3CC3)sc2n1	n	x	x	x	x	x
COc1cccc(NC(=O)Nc2nnc(CC(=O)NCc3ccccc3)s2)c1	n	n	25µM	n	n	n
Cc1ccc2oc(C(=O)N(C)Cc3cnccn3)c(C)c2c1	n	n	n	2.9µM	u	n
CCN1C(=O)[C@H]2[C@H]3CN=C(SCc4ccc(C#N)cc4)N3[C@@](C)(C(=O)OC)[C@H]2C1=O	x	n	n	x	x	n
Clc1cccc(Cl)c1COc1ccncc1	n	n	n	n	n	n
SMILES	AmpC detergent	HCV inh	AmpC no deterg	Pf growth 48h	Pf growth 96h	AMA1-RON2 inh
CCC1CCc2c(sc(NC(=O)c3ccco3)c2C(N)=O)C1 (centres undefined)	u	3.98µM	n	n	n	n
CCOC(=O)c1ccc(NC(=O)c2c(NCc3ccc(OC)c(OC)c3OC)sc3c2CCC(C)C3)cc1 (centres undefined)	n	x	x	x	x	x
CCCc1ccc(Oc2cn[nH]c2-c2ccc(O)c(C)c2O)cc1	u	12.6µM	n	n	10.4µM	n
Cn1nc(-c2ccccc2)c(C(O)c2ccccc2C(F)(F)F)c1Cl (centres undefined)	n	n	n	u	u	n
COc1ccc(CNc2ncnc3c2c(-c2ccccc2)cn3-c2ccc(C)c(Cl)c2)cc1	n	x	x	x	x	x
CC(=O)N1CCC(N(Cc2ccco2)C(=O)Nc2ccc(Br)cc2F)CC1	n	x	x	x	x	x
N#CC1(c2ccc(NC(=O)c3ccccc3)cc2)CCCC1	n	x	n	n	n	x
O=C1CCCN1CC1CCN(Cc2nc(CC3CC3)no2)CC1	n	n	n	u	u	n
Cc1ccc(S(=O)(=O)N2CCN(Cc3nc4ccc(C)cc4o3)CC2)c(C)c1	n	x	x	x	x	x
O=C(Cc1cccs1)Nc1nc(-c2ccc(F)c(F)c2)cs1	n	u	n	u	u	n
COc1cc2c(c(OC)c1OC)-c1ccc(O)c(=O)cc1[C@@H](NC(C)=O)CC2	x	n	n	x	x	n
CCS(=O)(=O)N1CC(=O)N(c2cccc(C)c2C)C(C)(C(=O)NC2CCCCC2)C1 (centres undefined)	n	x	x	x	x	x
COCCn1c(-c2ccc(OC)cc2)cnc1SCC(=O)Nc1ccc(OC)cc1OC	u	n	n	u	n	n
CS(=O)(=O)c1ccc(-c2cccc(NC(=O)c3ccc4c(c3)OCO4)c2)nn1	x	x	x	x	x	n
CC(Nc1nc(-c2ccc3c(c2)NC(=O)CO3)cs1)c1ccccc1 (centres undefined)	n	11µM	n	n	u	n
Nc1c(-c2nc(-c3cccs3)no2)nnn1-c1ccc(Cl)cc1	n	x	x	x	x	x
CC(C)CCN(C(=O)Cc1ccc(Cl)c(Cl)c1)c1c(N)n(Cc2ccccc2)c(=O)[nH]c1=O	n	10µM	n	n	u	n
O=C(c1ccccc1)N1CCC(c2nc3c(nnn3Cc3ccccc3Cl)c(=O)[nH]2)CC1	n	n	n	x	8.3µM	n
Cc1ccc(N(CC(=O)Nc2cc(Cl)ccc2Oc2ccccc2)S(C)(=O)=O)cc1C	n	u	n	x	8.3µM	n
CCN(CC)CCn1c2c(c(SCC(=O)Nc3ccc(C(C)C)cc3)nc1=O)CCCC2	u	14.1µM	n	u	u	n
CC(=O)c1ccc(OCCCC(=O)Nc2cccc(S(=O)(=O)N3CCCCC3)c2)cc1	n	u	n	13.1µM	u	n
Cc1ccc(C)c(N2CCN(c3ccc4cc(S(=O)(=O)N5CCCCC5)ccc4n3)CC2)c1	n	n	n	n	9.3µM	n
C=CS(=O)(=O)N(Cc1ccc(Cl)c(Cl)c1)C[C@@H](O)CO	x	14µM	n	x	x	n
CNC(=S)NCCc1ccc(OC)c(OC)c1	n	n	n	n	n	n
